For 59 compounds, activation results are on record in PubChem BioAssay AID1777 (Sanford-Burnham Center for Chemical Genomics, 2009).

Hit rate of the full screen: of about 280,000 compounds, about 50 (0.02%) were called active. This is one part of a sample in which actives are shown more often than they occur. Potency and affinity values are given separately. Unmarked numbers belong to inactive results. Cut-off read from the data, not from the text of the source: active = activation above about 50% (passing the limit was not always enough); inactive = the rest.

For this test, the target named is Kappa-type opioid receptor (Homo sapiens) (UniProt P41145). Description: kappa opioid receptor activators – cell-based, luminescence, uHTS, primary screen (AID 1777). As to conditions: KOR beta-arrestin recruitment, at 10 µM, stronger effect = higher value. In general terms: Recruitment of arrestin is a read-out of receptor activation apart from second messengers.
Chain of Kappa-type opioid receptor (Homo sapiens) (P41145 whole entry, looked up): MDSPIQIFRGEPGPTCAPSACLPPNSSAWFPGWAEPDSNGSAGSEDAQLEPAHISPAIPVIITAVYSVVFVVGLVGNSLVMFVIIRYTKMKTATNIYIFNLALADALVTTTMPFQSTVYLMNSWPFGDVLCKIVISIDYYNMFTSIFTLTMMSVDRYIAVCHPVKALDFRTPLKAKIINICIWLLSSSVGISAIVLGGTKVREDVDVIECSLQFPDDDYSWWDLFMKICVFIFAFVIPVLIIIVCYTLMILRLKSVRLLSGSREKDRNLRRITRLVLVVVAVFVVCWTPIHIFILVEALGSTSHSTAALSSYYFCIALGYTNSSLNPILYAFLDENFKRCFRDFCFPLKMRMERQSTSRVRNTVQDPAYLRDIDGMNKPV
On to `CC(=O)N1CCC(C(=O)NC2CC(C)(C)Cc3c2cnn3-c2ccc(F)cc2)CC1` (centres undefined), for which the activation was -2.2%.

In the case of `CCOc1ccccc1NC=C1C(=O)OC(C)(C)OC1=O`, the activation is 4.4%.

Consider `CCOc1ccc(N2C(=O)Nc3ccc(Br)cc3C2(O)C(=O)NCCN(C)C)cc1` (centres undefined), for which the activation is -0.1%.

In the case of `COc1ccc2cc(CN(CC3COCCO3)S(=O)(=O)c3c(C)cc(C)cc3C)c(=O)[nH]c2c1` (centres undefined), the activation is -0.5%.

For the compound `COc1ccc([N+](=O)[O-])cc1NC(=O)COC(=O)c1ccccc1C(=O)c1ccccc1`, the activation was -5.5%.

With `CN(c1ccccc1C(=O)Nc1ccc(CC#N)cc1)S(=O)(=O)c1ccccc1`, the activation is 2.4%.

As to `COc1ccccc1CN(Cc1cc2cc(C)ccc2[nH]c1=O)Cc1nnnn1Cc1ccco1`, the activation was -3.4%.

Regarding `CCC(C)(C(=O)NC1CCCC1)N(C(=O)c1cnccn1)c1ccccc1` (centres undefined), the activation is -12.3%.

`CCC(C)(C(=O)NC1CCCC1)N(C)C(=O)c1ccccn1` (centres undefined): the activation is -0.7%.

For the compound `Cc1ccc(C(=O)NCCN2C3=NC[C@H](C)N3C[C@H]2Cc2ccc(O)cc2)cc1Br`, the activation is 25.2%.

Take `CCC(C)(C(=O)NC1CCCCC1)N(Cc1cccs1)C(=O)c1ccc(=O)[nH]c1` (centres undefined): the activation is -6.4%.

As for `CC(Sc1nnc(COc2ccccc2)n1Cc1ccccc1)C(=O)O` (centres undefined), the activation is 1.6%.

Take `O=C(CN1CCN(c2ccc(F)cc2)CC1)Nc1cccnc1Cl`: the activation is 0.4%.

As to `Cc1ccc(S(=O)(=O)Nc2ccccc2C(=O)Nc2nc(-c3ccc(F)cc3)cs2)cc1`, the activation was 13%.

As for `CNC(=O)/C(C#N)=C/c1ccc(-c2nc3ccccc3s2)o1`, the activation was 169% (active).

Turning to `COc1ccc(C(=O)CSc2nnc(-c3ccc(S(=O)(=O)N4CCOCC4)cc3)o2)cc1`, the activation was 50.2% (active).

Regarding `O=C(CSc1nnc(-c2ccccn2)n1Cc1ccco1)c1ccc(Cl)cc1`, the activation is 81.9%.

Regarding `CNC(=S)N(CCc1c(C)[nH]c2ccc(Cl)cc12)Cc1cccnc1`, the activation was -1%.

On to `CCCn1c(C(CO)Nc2nc(-c3cccc(Br)c3)cs2)nc2ccccc21` (centres undefined), for which the activation is 2.4%.

`O=C(c1ccccc1Cl)N(Cc1ccc(Br)cc1)N1C(=O)CCCC1=O`: the activation was -1%.

For `O=c1cc(N2CCN(c3ccccc3)CC2)[nH]c(=O)n1Cc1ccc(F)cc1`, the activation is -5.2%.

Turning to `Cc1nnc(SCC(=O)N2c3ccccc3CC2C)[nH]c1=O` (centres undefined), the activation is 7.1%.

Turning to `O=C(c1ccc(=O)[nH]c1)N(Cc1ccco1)C1(C(=O)NC2CCCCC2)CCCCC1`, the activation is -2.7%.

Regarding `CC(N=C(NC#N)Nc1ccncc1)C(C)(C)C` (centres undefined), the activation was -0.9%.

`C=C(C)CSc1nnc2n(Cc3ccccc3)c(=O)c3c4c(sc3n12)CCC4`: the activation is -1.4%.

Turning to `O=C(Cc1cccs1)N(Cc1cccs1)C1(C(=O)NC2CCCC2)CCCCC1`, the activation was -2.8%.

As to `Cc1ccc2c(CC(=O)NCC3COc4ccccc4O3)coc2c1` (centres undefined), the activation was -4.2%.

As for `C(=C\c1ccccc1)/CNCC1CCCO1` (centres undefined), the activation is 2%.

With `CCN(CC)S(=O)(=O)c1ccc(-c2nnc(SCC(=O)c3ccc(OC)cc3)o2)cc1`, the activation is 3.1%.

Regarding `CCOc1ccccc1NC(=O)CN(C)S(=O)(=O)c1ccc2[nH]c(=O)oc2c1`, the activation is -1.5%.

As for `CCC(C)(C(=O)NC1CCCC1)N(Cc1ccco1)C(=O)c1ccc2c(c1)OCO2` (centres undefined), the activation is 10.3%.

For `CCN1CCc2c(sc(NC(=O)c3cc4ccccc4cc3OC)c2C(N)=O)C1`, the activation was 0.1%.

`O=C(N/N=C/c1c[nH]c2ccc(Br)cc12)c1ccccn1`: the activation was 4.6%.

For the compound `CCc1ccccc1OCC(=O)N(CC)CC(=O)NCc1ccc(F)cc1`, the activation is -3%.

In the case of `Brc1ccc(CSc2nnc(-c3cnccn3)n2Cc2ccco2)cc1`, the activation is 41.3%.

Consider `COC(=O)CSc1nnc(-c2ccccn2)n1Cc1ccco1`, for which the activation is -0.5%.

Consider `COc1ccc(N=C2SCC(=O)N2CCc2ccc(OC)c(OC)c2)cc1`, for which the activation was 23.1%.

Turning to `CCCN(Cc1cc2ccc(C)cc2[nH]c1=O)C(=O)c1ccccn1`, the activation is 46.4%.

As for `CC(=O)N1CCN(c2ccc(NC(=O)c3cc(Cl)ccc3Cl)cc2)CC1`, the activation was -3.7%.

Turning to `C=CCn1c(-c2cccs2)nc2nc3ccccc3nc21`, the activation was -4.6%.

Turning to `CCCOC(=O)NC1C(NC(=O)OCCC)N(C)C(=O)N1C` (centres undefined), the activation is -2.1%.

For `O=C(NCc1cnc2ccccn12)C1CCC(=O)N(Cc2ccccc2F)C1` (centres undefined), the activation is -0.5%.

As to `O=C(c1ccc2c3n(nc2c1)-c1ccccc1CO3)N1CCOCC1`, the activation was 0.7%.

With `O=C(CN1C(=O)COc2ccccc21)N(Cc1ccc2c(c1)OCO2)CC1CCCO1` (centres undefined), the activation was 72.1%.

For the compound `CC(C)C[C@H](NC(=O)c1nc[nH]c1C(=O)N[C@@H](CCCCNC(=O)OC(C)(C)C)C(=O)OC(C)(C)C)C(=O)OC(C)(C)C`, the activation is 5.3%.

For the compound `CN(C)CC(C)(C)CNC(=O)C1CCN(CCCc2ccccc2)CC1`, the activation is -5.3%.

Consider `COc1ccc(S(=O)(=O)Nc2ccccc2C(=O)Nc2nc(-c3ccc(F)cc3)cs2)cc1OC`, for which the activation was 15.1%.

On to `CC(CNC(=O)c1ccc2c(c1)OCO2)c1ccc([N+](=O)[O-])cc1` (centres undefined), for which the activation was -4.6%.

As to `N#Cc1ccc(-c2ccc(F)cc2)nc1SCC(=O)Nc1sc2c(c1C#N)CCC2`, the activation is -1%.

With `O=C(CSc1nc2ccc([N+](=O)[O-])cc2[nH]1)c1ccc2ccccc2c1`, the activation was -0.1%.

For the compound `OCCCCNCc1ccc(OCc2ccc(Cl)cc2Cl)cc1`, the activation is 3.1%.

For `CN(C)/C=C/C(=O)c1ccc(S(=O)(=O)c2ccccc2)cc1`, the activation is -5%.

As for `Cc1c(Cl)cccc1N1C(=O)C2ON(c3ccccc3)C(c3cccnc3)C2C1=O` (centres undefined), the activation is 0.9%.

As to `CCC(C)(C(=O)NC1CCCCC1)N(C)C(=O)c1ccccn1` (centres undefined), the activation is 1.2%.

Take `Nc1ccc(C2(c3ccc(N)cc3)OC(=O)c3ccccc32)cc1`: the activation was -7.1%.

Turning to `Cn1c(=O)c2c(nc(Oc3ccc4c(c3)OCO4)n2Cc2ccc(Cl)cc2)n(C)c1=O`, the activation is 62.7%.

For `CCC(C)(C(=O)NC1CCCCC1)N(Cc1cccs1)C(=O)Cc1cccs1` (centres undefined), the activation was 3.8%.

As to `Cc1ccc(C(C)NC(=O)c2cc(C)oc2C)cc1` (centres undefined), the activation is 8.6%.

Turning to `COc1ccc(-c2ccc(C#N)c(SCC(=O)Nc3sc4c(c3C#N)CCC4)n2)cc1`, the activation is -2.3%.
